Measurements taken from PubChem BioAssay AID1159580 (chemical genetic matrix, 2015).
Where “and” joins values, the source holds several entries; their conditions need not be identical. Equal values may be shown once. In all, about 5,500 compounds went through this assay and about 2,000 (36%) were called active. Not shown: some 18% with an inconclusive outcome. Cut-off read from the data, not from the text of the source: active = normalized growth mostly below about 0.91 (no sharp cut-off); inconclusive = no clear call, values can overlap the other calls; inactive = mostly above about 0.92. The list shows a part of the results.

Assay: chemical genetic growth profiling, strain panel (AID 1159580);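 note: tested at 20 µM; growth read once vehicle control cultures reached saturation at 30 °C; 1 = growth at the plate median or of vehicle wells; lower values mean less growth of the strain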
Conditions: S. cerevisiae deletion strains, growth OD

Measured: normalized growth

COc1cc(OC)c2c(OC)c(-c3ccc4c(c3)OCO4)c(=O)oc2c1
inactive: locus YAL013W, strain DEP1, stronger effect = lower value 0.982 | locus YAL021C, strain ccr4, stronger effect = lower value 0.968 | locus YAL026C, strain drs2, stronger effect = lower value 0.957 | locus YAL030W, strain snc1, stronger effect = lower value 0.975 | locus YBL061C, strain skt5, stronger effect = lower value 0.955 | locus YBR009C, strain hhf1, stronger effect = lower value 0.934 | locus YBR021W, strain FUR4, stronger effect = lower value 0.975 | locus YBR023C, strain chs3, stronger effect = lower value 0.943 | locus YBR171W, strain sec66, stronger effect = lower value 1 | locus YBR229C, strain ROT2, stronger effect = lower value 0.987 | locus YBR231C, strain swc5, stronger effect = lower value 0.954 | locus YBR279W, strain paf1, stronger effect = lower value 0.969 | locus YCL011C, strain gbp2, stronger effect = lower value 0.966 | locus YCL016C, strain dcc1, stronger effect = lower value 0.969 | locus YCL029C, strain bik1, stronger effect = lower value 0.995 | locus YCL061C, strain MRC1, stronger effect = lower value 0.985 | locus YCL069W, strain vba3, stronger effect = lower value 1.01 | locus YCR088W, strain abp1, stronger effect = lower value 0.988 | locus YDL005C, strain med2, stronger effect = lower value 0.983 | locus YDL035C, strain GPR1, stronger effect = lower value 0.987 | locus YDL040C, strain nat1, stronger effect = lower value 0.971 | locus YDL074C, strain BRE1, stronger effect = lower value 0.93 | locus YDL101C, strain DUN1, stronger effect = lower value 0.982 | locus YDL134C, strain PPH21, stronger effect = lower value 0.986 | locus YDL185W, strain tfp1, stronger effect = lower value 0.996 | locus YDL192W, strain arf1, stronger effect = lower value 0.979 | locus YDR001C, strain nth1, stronger effect = lower value 0.98 | locus YDR069C, strain doa4, stronger effect = lower value 0.982 | locus YDR101C, strain arx1, stronger effect = lower value 0.975 | locus YDR150W, strain NUM1, stronger effect = lower value 1.01 | locus YDR159W, strain sac3, stronger effect = lower value 0.951 | locus YDR162C, strain NBP2, stronger effect = lower value 0.973 | locus YDR195W, strain ref2 1.05 | locus YDR297W, strain sur2, stronger effect = lower value 0.974 | locus YDR318W, strain mcm21, stronger effect = lower value 0.976 | locus YDR334W, strain swr1, stronger effect = lower value 0.983 | locus YDR335W, strain msn5, stronger effect = lower value 1.01 | locus YDR388W, stronger effect = lower value 0.972 | locus YDR502C, strain sam2, stronger effect = lower value 0.956 | locus YEL003W, strain gim4, stronger effect = lower value 0.971 | locus YEL037C, strain rad23, stronger effect = lower value 0.986 | locus YEL061C, strain CIN8 (second series), stronger effect = lower value 1 | locus YEL061C, strain CIN8, stronger effect = lower value 0.996 | locus YER015W, strain faa2, stronger effect = lower value 0.96 | locus YER016W, strain bim1, stronger effect = lower value 0.974 | locus YER110C, stronger effect = lower value 0.972 | locus YER111C, strain swi4, stronger effect = lower value 1.02 | locus YER155C, strain BEM2 (second series), stronger effect = lower value 0.897 | locus YER155C, strain BEM2, stronger effect = lower value 0.988 | locus YER167W, strain BCK2, stronger effect = lower value 0.99 | locus YFR010W, strain ubp6, stronger effect = lower value 1.01 | locus YGL078C, strain dbp3, stronger effect = lower value 0.99 | locus YGL086W, strain mad1, stronger effect = lower value 0.976 | locus YGL167C, strain pmr1, stronger effect = lower value 0.963 | locus YGL173C, strain kem1, stronger effect = lower value 0.98 | locus YGL227W, strain vid30, stronger effect = lower value 1 | locus YGL240W, strain doc1, stronger effect = lower value 0.941 | locus YGL248W, strain PDE1, stronger effect = lower value 0.985 | locus YGL253W, strain hxk2, stronger effect = lower value 0.936 | locus YGR078C, strain PAC10, stronger effect = lower value 0.962 | locus YGR135W, strain pre9, stronger effect = lower value 0.931 | locus YGR229C, strain SMI1, stronger effect = lower value 0.921 | locus YGR252W, strain gcn5, stronger effect = lower value 0.903 | locus YHR013C, strain ard1, stronger effect = lower value 0.962 | locus YHR027C, strain rpn1, stronger effect = lower value 0.999 | locus YHR030C, strain SLT2, stronger effect = lower value 0.993 and 0.954 | locus YHR079C, strain IRE1 (second series), stronger effect = lower value 0.976 | locus YHR079C, strain IRE1, stronger effect = lower value 0.948 | locus YHR094C, strain hxt1, stronger effect = lower value 0.994 | locus YHR129C, strain ARP1, stronger effect = lower value 0.989 | locus YHR142W, strain chs7, stronger effect = lower value 0.882 | locus YHR200W, strain rpn10, stronger effect = lower value 0.981 | locus YIL066C, strain RNR3, stronger effect = lower value 0.982 | locus YIL073C, strain SPO22, stronger effect = lower value 0.978 | locus YIL125W, strain kgd1, stronger effect = lower value 0.997 | locus YIR030C, strain dcg1, stronger effect = lower value 0.975 | locus YJL092W, strain hpr5, stronger effect = lower value 0.994 | locus YJL095W, strain BCK1 (second series), stronger effect = lower value 0.97 | locus YJL095W, strain BCK1, stronger effect = lower value 0.915 and 0.957 | locus YJL115W, strain asf1, stronger effect = lower value 1 | locus YJL129C, strain trk1, stronger effect = lower value 0.97 | locus YJL134W, strain LCB3, stronger effect = lower value 0.991 | locus YJL154C, strain vps35, stronger effect = lower value 0.993 | locus YJL164C, strain tpk1, stronger effect = lower value 0.946 | locus YJL166W, strain qcr8, stronger effect = lower value 0.931 | locus YJL168C, strain set2, stronger effect = lower value 0.976 | locus YJL187C, strain SWE1 (second series), stronger effect = lower value 0.977 | locus YJL187C, strain SWE1, stronger effect = lower value 0.971 | locus YJR043C, strain POL32, stronger effect = lower value 1.01 | locus YJR066W, strain TOR1, stronger effect = lower value 0.95
active: locus YDR137W, strain rgp1, stronger effect = lower value 0.777 | locus YDR392W, strain spt3, stronger effect = lower value 0.477
